Results filed as inconclusive are left out. Calls of active or inactive are those of the source. Unless noted, the call rests on the fitted dose curve.
Columns and labels:
[1] = qHTS for Inhibitors of the Functional Ribonucleoprotein Complex (vRNP) of Lassa (LASV) Arenavirus: LASV Primary Screen - GLuc reporter signal (AID 1347082; calls by dose curve; tested in HEK293 reporter line; further: nearly all actives have a fitted effect of over 60% in size; on activity change, negative = inhibition: series mostly up to about 57 µM)
[2] = qHTS for Inhibitors of the Functional Ribonucleoprotein Complex (vRNP) of Lassa (LASV) Arenavirus: Viability assay - alamar blue signal for LASV Primary Screen (AID 1347083; calls by dose curve; tested in HEK293 reporter line; further: nearly all actives have a fitted effect of over 80% in size; on activity change, negative = reduced viability: series mostly up to about 57 µM)
[3] = qHTS for Inhibitors of the Functional Ribonucleoprotein Complex (vRNP) of Lymphocytic Choriomeningitis Arenaviruses (LCMV): Viability assay - alamar blue signal for LCMV Primary Screen (AID 1347085; calls by dose curve; tested in HEK293 reporter line; further: nearly all actives have a fitted effect of over 80% in size; on activity change, negative = lower viability: series mostly up to about 57 µM)
[4] = molecular target: Nucleoprotein (Lymphocytic choriomeningitis virus (strain Armstrong)) (UniProt P09992); assay: qHTS for Inhibitors of the Functional Ribonucleoprotein Complex (vRNP) of Lymphocytic Choriomeningitis Arenaviruses (LCMV): LCMV Primary Screen - GLuc reporter signal (AID 1347086); further: nearly all actives have a fitted effect of over 70% in size; on activity change, negative = inhibition: series mostly up to about 57 µM
On the % scale 0 is the no-effect control and ±100 the full control effect; potency means the concentration at half of the fitted maximal effect.

Chain of Nucleoprotein (Lymphocytic choriomeningitis virus (strain Armstrong)) (P09992 whole entry, looked up): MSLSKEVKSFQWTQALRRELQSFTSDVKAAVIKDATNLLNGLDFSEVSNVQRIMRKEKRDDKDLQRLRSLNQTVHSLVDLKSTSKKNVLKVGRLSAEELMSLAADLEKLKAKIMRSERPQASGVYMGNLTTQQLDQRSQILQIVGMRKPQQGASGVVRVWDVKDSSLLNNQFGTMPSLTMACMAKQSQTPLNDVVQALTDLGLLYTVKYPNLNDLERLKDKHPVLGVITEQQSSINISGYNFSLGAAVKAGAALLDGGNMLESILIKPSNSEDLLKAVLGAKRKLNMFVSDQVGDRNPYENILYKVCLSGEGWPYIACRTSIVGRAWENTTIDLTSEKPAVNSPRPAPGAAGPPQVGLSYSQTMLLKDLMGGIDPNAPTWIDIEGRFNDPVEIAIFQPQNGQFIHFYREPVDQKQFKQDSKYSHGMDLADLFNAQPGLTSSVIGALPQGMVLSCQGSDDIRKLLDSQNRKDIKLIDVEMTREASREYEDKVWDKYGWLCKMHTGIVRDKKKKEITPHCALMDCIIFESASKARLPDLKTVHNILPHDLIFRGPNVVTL

O=C1C[C@@H](c2ccc(O)c(O)c2)Oc2c1ccc(O[C@@H]1O[C@H](CO)[C@@H](O)[C@H](O)[C@H]1O)c2O
inactive: Potency [1] | Potency [2] | Potency [3] | Potency [4]

COc1cc(C(C)=O)cc(OC)c1O
inactive: Potency [1] | Potency [2] | Potency [3] | Potency [4]

CNc1nc(-c2ccc3c(N)n[nH]c3c2)cc(N2C[C@@H](C(=O)NC3CCCCC3)CC[C@@H]2C)n1
active: Potency [2] 24.3 µM | Potency [3] 38.5 µM
inactive: Potency [1] | Potency [4]

Cc1[nH]c(C=C2C(=O)Nc3ccccc32)c(C)c1CCC(=O)O
active: Potency [2] 10.9 µM | Potency [3] 21.7 µM | Potency [4] 34.3 µM
inactive: Potency [1]

COc1ccc(-c2cc(=O)c3ccc(O)cc3o2)cc1
inactive: Potency [1] | Potency [2] | Potency [3] | Potency [4]

CC(C)(O)[C@H](O)COc1c2occc2cc2ccc(=O)oc12
inactive: Potency [1] | Potency [2] | Potency [3] | Potency [4]

C=CCc1c(OC)ccc2ccc(=O)oc12
inactive: Potency [1] | Potency [2] | Potency [3] | Potency [4]

COc1c(O)cc2c(=O)oc3c(OC)c(O)cc4c(=O)oc1c2c34
inactive: Potency [1] | Potency [2] | Potency [3] | Potency [4]

C=C(C)[C@@H]1CCC2=CCC[C@@H](C)[C@]2(C)C1
inactive: Potency [1] | Potency [2] | Potency [3] | Potency [4]

COc1cc(C)c(C(=O)Oc2cc(C)c(C(=O)O)c(O)c2C)c(O)c1C(=O)O
inactive: Potency [1] | Potency [2] | Potency [3] | Potency [4]

COc1ccc2c3c([nH]c2c1)C(C)NCC3 (stereo not given)
inactive: Potency [1] | Potency [2] | Potency [3] | Potency [4]

C=C1C[C@@]23CC4C5[C@@]6(C)C[C@H](O)C[C@@]57C2[C@H](O)[C@@H]1[C@H](O)[C@H]3[C@H]7N4C6
inactive: Potency [1] | Potency [2] | Potency [3] | Potency [4]

COc1cc2oc(=O)ccc2c(OC)c1CC(O)C(C)(C)O (stereo not given)
inactive: Potency [1] | Potency [2] | Potency [3] | Potency [4]

COc1ccc(-c2coc3cc(O)cc(O)c3c2=O)cc1OC
inactive: Potency [1] | Potency [2] | Potency [3] | Potency [4]

COc1cc(C2OCC3C(c4ccc(OC5OC(CO)C(O)C(O)C5O)c(OC)c4)OCC23)ccc1O (stereo not given)
inactive: Potency [1] | Potency [2] | Potency [3] | Potency [4]

COc1c2c(nc3occc13)C(CC=C(C)C)(OC)C(O)CC2 (stereo not given)
inactive: Potency [1] | Potency [2] | Potency [3] | Potency [4]

Cn1c2c(c(=O)c3ccccc31)C[C@@H](O)C(C)(C)O2
inactive: Potency [1] | Potency [2] | Potency [3] | Potency [4]

CC(=O)O[C@H]1C2[C@@H](OC(=O)Cc3ccccc3)[C@@H](C)C[C@]2(OC(C)=O)C(=O)/C(C)=C/[C@@H]2[C@H](CC[C@@]13CO3)C2(C)C (stereo not given in full)
inactive: Potency [1] | Potency [2] | Potency [3] | Potency [4]

CCCCN
inactive: Potency [1] | Potency [2] | Potency [3] | Potency [4]

CC1(C)CCC[C@@](C)([C@H]2CC[C@]3(C)[C@@H]2[C@H](O)CC2[C@@]4(C)CC[C@H](O)C(C)(C)[C@@H]4[C@@H](O)C[C@]23C)O1 (stereo not given in full)
inactive: Potency [1] | Potency [2] | Potency [3] | Potency [4]

CCCCC(C=O)NC(=O)C(CC(C)C)NC(=O)OCc1ccccc1 (stereo not given)
inactive: Potency [1] | Potency [2] | Potency [3] | Potency [4]

CC(C)=CC(=O)O
inactive: Potency [1] | Potency [2] | Potency [3] | Potency [4]

C[C@@H]1CCCCCCCCCCC1=O
inactive: Potency [1] | Potency [2] | Potency [3] | Potency [4]

CCOc1ccc(O)cc1
inactive: Potency [1] | Potency [2] | Potency [3] | Potency [4]

C[C@@H]1C[C@H]2[C@@H]3C[C@H](F)C4=CC(=O)C=C[C@@]4(C)[C@]3(F)[C@H](O)C[C@]2(C)[C@@]1(O)C(=O)CO
inactive: Potency [1] | Potency [2] | Potency [3] | Potency [4]

CCCCCC1C(=O)CCC1CC(=O)OC (stereo not given)
inactive: Potency [1] | Potency [2] | Potency [3] | Potency [4]

CCCC/C=C/CCCCO
inactive: Potency [1] | Potency [2] | Potency [3] | Potency [4]

CNCC(=O)O
inactive: Potency [1] | Potency [2] | Potency [3] | Potency [4]

COc1cc(C2C(c3ccccc3)C(c3cc(OC)cc(=O)o3)C2c2ccccc2)oc(=O)c1 (stereo not given)
inactive: Potency [1] | Potency [2] | Potency [3] | Potency [4]

O=c1c(-c2ccc(O)cc2)coc2cc(OC3O[C@H](CO)[C@H](O)[C@H](O)[C@H]3O)cc(O)c12 (stereo not given in full)
active: Potency [1] 19.3 µM | Potency [2] 17.2 µM | Potency [3] 21.7 µM | Potency [4] 19.3 µM

CC1=CC23C(=O)C(C=C(CO)[C@@H](O)[C@]2(O)[C@H]1O)[C@H]1[C@@H](C[C@H]3C)C1(C)C (stereo not given in full)
inactive: Potency [1] | Potency [2] | Potency [3] | Potency [4]

COc1cc(-c2ccccc2)nc2ccccc12
inactive: Potency [1] | Potency [2] | Potency [3] | Potency [4]

O=C1O/C(=C\c2ccc(O)cc2)C(O)=C1c1ccc(O)cc1
inactive: Potency [1] | Potency [2] | Potency [3] | Potency [4]

CCOC(=O)c1c(C)cc(O)cc1O
inactive: Potency [1] | Potency [2] | Potency [3] | Potency [4]

COc1ccc(/C=C/C(=O)O)cc1
inactive: Potency [1] | Potency [2] | Potency [3] | Potency [4]

Cn1c(-c2ccccc2)cc(=O)c2ccccc21
inactive: Potency [1] | Potency [2] | Potency [3] | Potency [4]

COC(=O)CC1[C@@]2(C)C[C@]34OC5(C)OC6(C7CC(=O)OC(c8ccoc8)[C@]7(C)CCC6(O5)[C@]13C)C(OC(C)=O)[C@]4(OC(C)=O)C2OC(C)=O (stereo not given in full)
inactive: Potency [1] | Potency [2] | Potency [3] | Potency [4]

CC(C)N(CCCNC(=O)Nc1ccc(C(C)(C)C)cc1)C[C@H]1O[C@@H](n2cc(Br)c3c(N)ncnc32)[C@H](O)[C@H]1O
inactive: Potency [1] | Potency [2] | Potency [3] | Potency [4]

CC1CCC2C(C)C3C(CC4[C@@H]5CC=C6C[C@@H](O)CC[C@]6(C)C5CC[C@]34C)N2C1 (stereo not given in full)
inactive: Potency [1] | Potency [2] | Potency [3] | Potency [4]

O=C1NC(=O)C(Cc2ccc(O)cc2)N1 (stereo not given)
inactive: Potency [1] | Potency [2] | Potency [3] | Potency [4]

COC1C(O)C(CO)OC1n1cnc2c(=O)[nH]c(N)nc21 (stereo not given)
inactive: Potency [1] | Potency [2] | Potency [3] | Potency [4]

CCCCCCCOC(C)=O
inactive: Potency [1] | Potency [2] | Potency [3] | Potency [4]

CC1(C)CCC[C@]2(C)[C@H]3Cc4cc(O)ccc4O[C@]3(C)CC[C@@H]12
inactive: Potency [1] | Potency [2] | Potency [3] | Potency [4]

CCCCCCCCCCCC(C)=O
inactive: Potency [1] | Potency [2] | Potency [3] | Potency [4]

CC(C)COC(=O)c1ccccc1
inactive: Potency [1] | Potency [2] | Potency [3] | Potency [4]

CN(C)c1nc(Cc2ccc(NC(=O)c3ccc4ccccc4c3)cc2)nc(Cl)c1CC(=O)O
inactive: Potency [1] | Potency [2] | Potency [3] | Potency [4]

CC(C)CCCC(=O)O
inactive: Potency [1] | Potency [2] | Potency [3] | Potency [4]

CC(C)(O)CC[C@@H](O)[C@](C)(O)C1CC[C@@]2(O)C3=CC(=O)[C@]4(O)C[C@@H](O)[C@@H](O)C[C@]4(C)C3CC[C@]12C (stereo not given in full)
inactive: Potency [1] | Potency [2] | Potency [3] | Potency [4]

CCN1C[C@]2(CO)CC[C@H](OC)[C@@]34C5C[C@H]6[C@H](OC)C5[C@](O)(C[C@H]6OC)[C@@](O)(C(OC)C23)[C@@H]14 (stereo not given in full)
inactive: Potency [1] | Potency [2] | Potency [3] | Potency [4]

COc1ccc(-c2coc3cc(O)ccc3c2=O)cc1OC
inactive: Potency [1] | Potency [2] | Potency [3] | Potency [4]

CC(C)=CCC1=C(O)[C@](O)(CC=C(C)C)C(=O)C(C(=O)CC(C)C)=C1O
inactive: Potency [1] | Potency [2] | Potency [3] | Potency [4]

CC(C)=CCCC(C)C=O (stereo not given)
inactive: Potency [1] | Potency [2] | Potency [3] | Potency [4]

CCCCC/C=C\C/C=C\C/C=C\CCCCCCC(=O)O[C@H](COCCCCCCCCCCCCCCCC)COP(=O)([O-])OCC[N+](C)(C)C
inactive: activity change, negative = inhibition [1] -13.6% [at 5.82 µM] | activity change, negative = reduced viability [2] 4.54% [at 5.82 µM] | activity change, negative = lower viability [3] 13.1% [at 5.82 µM] | activity change, negative = inhibition [4] 9.5% [at 5.82 µM]

CS(C)(=O)=O
inactive: Potency [1] | Potency [2] | Potency [3] | Potency [4]

C=C1C[C@H](O[C@@H]2O[C@H](CO)[C@@H](O)[C@H](O)[C@H]2O)[C@@H]2[C@H](OC(=O)[C@H]2C)[C@H]2[C@H](C)[C@@H](O)C[C@@H]12
inactive: Potency [1] | Potency [2] | Potency [3] | Potency [4]

COc1ccc(-c2coc3cc(OC)ccc3c2=O)cc1
inactive: Potency [1] | Potency [2] | Potency [3] | Potency [4]

C[C@H]1O[C@H](O[C@H]2[C@H](O)[C@@H](O)[C@@H](O[C@H]3[C@H](O)[C@@H](O)C(O)O[C@H]3CO)O[C@H]2CO)[C@H](O)[C@@H](O)[C@H]1N[C@H]1C=C(CO)[C@@H](O)[C@H](O)[C@@H]1O (stereo not given in full)
inactive: Potency [1] | Potency [2] | Potency [3] | Potency [4]

CC1=CC2OC3CC4OC(=O)C=CC=CC(=O)OCCC(C)C(O)C(=O)OCC2(CC1)C4(C)C31CO1 (stereo not given)
inactive: Potency [1] | Potency [2] | Potency [3] | Potency [4]

O=c1cc(-c2ccc(O)cc2)oc2cc(OC3OC(CO)C(O)C(O)C3O)c(C3OC(CO)C(O)C(O)C3O)c(O)c12 (stereo not given)
inactive: Potency [1] | Potency [2] | Potency [3] | Potency [4]

CNC(=O)c1ccccc1Sc1ccc2c(C=Cc3ccccn3)n[nH]c2c1
active: Potency [2] 17.2 µM
inactive: Potency [1] | Potency [3] | Potency [4]
